# Key:
# Assay in all cases: DAPPL (digital affinity profiling via proximity ligation, sequencing); 10 mM Tris-HCl pH 7.5, 50 mM NaCl, 1 mM DTT, 4% glycerol, room temperature, 30 min; GST-TFs on glutathione beads, 16-mer random dsDNA library, 0.1% formaldehyde crosslink after washing; high values mean tight binding
# Settings in all cases: protein: recombinant; tags: N-terminal GST; dsDNA, one strand shown
# FLI1 = target: T1, FLI1 (Homo sapiens, UniProt Q01543 1-452)
# T1 sequence: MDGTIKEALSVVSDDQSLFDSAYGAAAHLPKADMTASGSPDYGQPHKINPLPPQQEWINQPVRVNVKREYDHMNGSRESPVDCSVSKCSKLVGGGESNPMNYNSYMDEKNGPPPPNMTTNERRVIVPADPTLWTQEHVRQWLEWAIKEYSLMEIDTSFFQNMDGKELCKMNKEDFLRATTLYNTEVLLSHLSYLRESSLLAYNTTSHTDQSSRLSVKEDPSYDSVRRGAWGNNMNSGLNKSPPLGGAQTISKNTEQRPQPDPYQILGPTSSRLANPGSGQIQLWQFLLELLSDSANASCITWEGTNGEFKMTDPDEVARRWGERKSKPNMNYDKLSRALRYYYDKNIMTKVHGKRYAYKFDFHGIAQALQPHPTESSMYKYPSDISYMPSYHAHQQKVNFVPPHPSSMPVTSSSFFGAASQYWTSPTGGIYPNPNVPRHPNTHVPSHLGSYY
# In short: (§1)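 Binding signal is given per hexamer as its read frequency for a factor divided by its frequency in the tag-only sample. GST-fused human transcription factors were expressed in yeast, captured on glutathione beads, barcoded with DNA and pooled with that sample, then incubated with 200 nmole of a 16-mer random double-stranded DNA library in Tris/NaCl/DTT/glycerol buffer for 30 min at room temperature. The pools were then washed, crosslinked, proximity-ligated, amplified by PCR and sequenced on an Illumina NextSeq500.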
# ELK1 = target: T2, ELK1 (Homo sapiens, UniProt P19419 1-428)
# T2 sequence: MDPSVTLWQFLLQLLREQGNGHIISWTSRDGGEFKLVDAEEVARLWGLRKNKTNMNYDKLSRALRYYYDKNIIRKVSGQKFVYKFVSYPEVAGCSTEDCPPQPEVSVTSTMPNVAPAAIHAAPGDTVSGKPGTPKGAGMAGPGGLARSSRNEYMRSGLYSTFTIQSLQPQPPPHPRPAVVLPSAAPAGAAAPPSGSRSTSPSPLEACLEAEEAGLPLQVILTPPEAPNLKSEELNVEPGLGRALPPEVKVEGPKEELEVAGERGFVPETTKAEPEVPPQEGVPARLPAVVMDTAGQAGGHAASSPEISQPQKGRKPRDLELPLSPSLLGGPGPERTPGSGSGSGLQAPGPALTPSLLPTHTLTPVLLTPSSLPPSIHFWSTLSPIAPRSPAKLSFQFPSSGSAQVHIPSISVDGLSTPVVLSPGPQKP
# In short: as §1
# GABPA = target: T3, GABPA (Homo sapiens, UniProt Q06546 1-454)
# T3 sequence: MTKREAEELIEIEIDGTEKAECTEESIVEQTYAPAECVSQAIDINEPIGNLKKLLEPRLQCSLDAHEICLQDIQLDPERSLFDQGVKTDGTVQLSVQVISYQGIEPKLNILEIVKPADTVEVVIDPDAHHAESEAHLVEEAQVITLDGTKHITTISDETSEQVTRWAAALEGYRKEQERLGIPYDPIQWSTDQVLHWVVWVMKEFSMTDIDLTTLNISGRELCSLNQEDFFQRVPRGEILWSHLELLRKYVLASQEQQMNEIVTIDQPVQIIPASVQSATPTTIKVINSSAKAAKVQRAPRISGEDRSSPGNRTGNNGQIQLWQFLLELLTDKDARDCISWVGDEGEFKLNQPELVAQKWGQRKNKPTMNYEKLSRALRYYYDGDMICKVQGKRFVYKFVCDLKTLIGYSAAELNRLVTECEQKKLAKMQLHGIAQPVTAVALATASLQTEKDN
# In short: as §1
# ERG = target: T4, ERG (Homo sapiens, UniProt P11308 1-479)
# T4 sequence: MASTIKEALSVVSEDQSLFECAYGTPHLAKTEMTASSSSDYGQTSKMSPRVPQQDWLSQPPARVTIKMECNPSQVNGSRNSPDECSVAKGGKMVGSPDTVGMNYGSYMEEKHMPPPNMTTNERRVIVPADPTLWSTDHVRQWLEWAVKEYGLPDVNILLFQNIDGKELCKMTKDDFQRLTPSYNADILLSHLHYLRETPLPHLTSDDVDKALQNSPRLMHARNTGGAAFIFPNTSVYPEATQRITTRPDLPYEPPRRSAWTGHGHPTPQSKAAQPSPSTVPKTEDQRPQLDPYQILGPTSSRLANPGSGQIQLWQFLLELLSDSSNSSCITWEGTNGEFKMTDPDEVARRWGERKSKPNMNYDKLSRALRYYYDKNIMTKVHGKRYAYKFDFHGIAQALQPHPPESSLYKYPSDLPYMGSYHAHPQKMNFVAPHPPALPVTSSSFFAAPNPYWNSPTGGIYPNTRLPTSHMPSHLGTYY
# In short: as §1
# ELF1 = ELF1 (Homo sapiens, UniProt P32519 1-619)
# Sequence of ELF1 (P32519 whole entry): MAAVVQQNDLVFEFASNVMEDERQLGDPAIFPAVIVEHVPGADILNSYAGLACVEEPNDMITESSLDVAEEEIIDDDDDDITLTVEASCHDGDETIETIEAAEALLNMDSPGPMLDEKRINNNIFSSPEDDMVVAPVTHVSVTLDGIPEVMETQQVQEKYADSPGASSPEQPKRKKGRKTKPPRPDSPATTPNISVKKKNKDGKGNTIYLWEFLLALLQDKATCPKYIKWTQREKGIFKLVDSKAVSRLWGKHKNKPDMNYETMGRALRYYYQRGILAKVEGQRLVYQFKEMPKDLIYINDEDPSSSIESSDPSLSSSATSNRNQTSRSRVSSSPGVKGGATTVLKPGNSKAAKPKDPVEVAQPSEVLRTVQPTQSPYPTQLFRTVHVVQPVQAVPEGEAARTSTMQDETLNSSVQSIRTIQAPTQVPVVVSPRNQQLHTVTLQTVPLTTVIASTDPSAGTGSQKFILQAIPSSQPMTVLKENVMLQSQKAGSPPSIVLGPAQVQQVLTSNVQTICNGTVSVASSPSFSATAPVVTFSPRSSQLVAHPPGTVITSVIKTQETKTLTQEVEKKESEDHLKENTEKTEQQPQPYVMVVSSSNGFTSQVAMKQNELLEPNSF
# In short: as §1
# EHF = target: T5, EHF (Homo sapiens, UniProt Q9NZC4 1-300)
# T5 sequence: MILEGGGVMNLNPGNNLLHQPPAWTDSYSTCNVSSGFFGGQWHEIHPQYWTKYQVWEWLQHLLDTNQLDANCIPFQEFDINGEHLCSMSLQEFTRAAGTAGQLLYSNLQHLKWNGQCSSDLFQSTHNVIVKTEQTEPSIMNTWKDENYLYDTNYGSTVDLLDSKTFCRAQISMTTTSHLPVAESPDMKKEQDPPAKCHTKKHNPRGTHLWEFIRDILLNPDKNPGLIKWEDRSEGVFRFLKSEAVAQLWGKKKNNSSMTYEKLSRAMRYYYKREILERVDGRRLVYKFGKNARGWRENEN
# In short: as §1
# SPI1 = SPI1 (Homo sapiens, UniProt P17947 1-270)
# In short: as §1
# SPIB = SPIB (Homo sapiens, UniProt Q01892 1-262)
# Sequence of SPIB (Q01892 whole entry): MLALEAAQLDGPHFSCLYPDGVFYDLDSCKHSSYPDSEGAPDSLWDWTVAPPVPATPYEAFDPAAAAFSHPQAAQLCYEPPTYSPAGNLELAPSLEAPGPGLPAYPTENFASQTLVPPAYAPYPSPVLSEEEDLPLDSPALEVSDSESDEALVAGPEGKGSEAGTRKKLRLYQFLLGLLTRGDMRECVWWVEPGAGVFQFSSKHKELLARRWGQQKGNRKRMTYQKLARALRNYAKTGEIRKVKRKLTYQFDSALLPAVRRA
# In short: as §1
# ELK3 = target: T6, ELK3 (Homo sapiens, UniProt P41970 1-407)
# T6 sequence: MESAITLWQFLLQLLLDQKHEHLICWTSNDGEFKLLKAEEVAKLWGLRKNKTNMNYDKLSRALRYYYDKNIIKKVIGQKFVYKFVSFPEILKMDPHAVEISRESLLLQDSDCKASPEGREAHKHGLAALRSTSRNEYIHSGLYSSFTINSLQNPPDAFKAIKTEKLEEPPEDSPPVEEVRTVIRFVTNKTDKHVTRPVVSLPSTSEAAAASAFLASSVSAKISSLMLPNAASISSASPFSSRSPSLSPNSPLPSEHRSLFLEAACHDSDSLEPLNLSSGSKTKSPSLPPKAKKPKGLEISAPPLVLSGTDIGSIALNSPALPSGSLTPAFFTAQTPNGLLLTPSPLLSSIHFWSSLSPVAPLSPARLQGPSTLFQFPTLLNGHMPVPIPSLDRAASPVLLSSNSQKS
# In short: as §1
sequence,measurement,setting,value
AATCTT,binding signal,FLI1,"1.36 fold enrichment (6-mer frequency, TF over GST control)"
same,binding signal,ELK1,"1.24 fold enrichment (6-mer frequency, TF over GST control)"
same,binding signal,GABPA,"1.28 fold enrichment (6-mer frequency, TF over GST control)"
same,binding signal,ERG,"1.32 fold enrichment (6-mer frequency, TF over GST control)"
same,binding signal,ELF1,"1.29 fold enrichment (6-mer frequency, TF over GST control)"
same,binding signal,EHF,"1.29 fold enrichment (6-mer frequency, TF over GST control)"
same,binding signal,SPI1,"1.26 fold enrichment (6-mer frequency, TF over GST control)"
same,binding signal,SPIB,"1.29 fold enrichment (6-mer frequency, TF over GST control)"
same,binding signal,ELK3,"1.44 fold enrichment (6-mer frequency, TF over GST control)"
